# Assay results taken from PubChem BioAssay (NCI).
# Compounds without any hit were thinned out: in the full panel of roughly 83,000, 20% have a hit.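 Results are percent growth after 48 hours of single-concentration exposure. 100 means growth as in untreated cells, lower positive values show inhibition; negative values down to -100 show cell death.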 A number with no mark means an inactive call. Calls of active or inactive are those of the source. Rule for the calls: active = growth percent below 10; inactive = the rest.
# Legend:
# Test in all cases: NCI-60 one-dose screen, 48 h (100 = growth as untreated, 0 = no growth, -100 = all killed)
# Settings in all cases: 10 µM unless noted
# DU-145 prostate = test system: DU-145 prostate
# K-562 leukemia = test system: K-562 leukemia
# MALME-3M melanoma = test system: MALME-3M melanoma
# MDA-MB-231 breast = test system: MDA-MB-231 breast
# RXF 393 renal = test system: RXF 393 renal
# SF-268 CNS = test system: SF-268 CNS
# SF-295 CNS = test system: SF-295 CNS
# SF-539 CNS = test system: SF-539 CNS
# UACC-257 melanoma = test system: UACC-257 melanoma
# M14 melanoma = test system: M14 melanoma
# HCT-15 colon = test system: HCT-15 colon
# HT29 colon = test system: HT29 colon
# SNB-75 CNS = test system: SNB-75 CNS
# SNB-19 CNS = test system: SNB-19 CNS
# U251 CNS = test system: U251 CNS
# PC-3 prostate = test system: PC-3 prostate
# SK-MEL-5 melanoma = test system: SK-MEL-5 melanoma
# UACC-62 melanoma = test system: UACC-62 melanoma
# LOX IMVI melanoma = test system: LOX IMVI melanoma
# SK-MEL-28 melanoma = test system: SK-MEL-28 melanoma
SMILES,growth (DU-145 prostate) [%],growth (K-562 leukemia),growth (MALME-3M melanoma),growth (MDA-MB-231 breast) [%],growth (RXF 393 renal),growth (SF-268 CNS) [%],growth (SF-295 CNS),growth (SF-539 CNS) [%],growth (UACC-257 melanoma),growth (M14 melanoma) [%],growth (HCT-15 colon) [%],growth (HT29 colon) [%],growth (SNB-75 CNS),growth (SNB-19 CNS) [%],growth (U251 CNS),growth (PC-3 prostate) [%],growth (SK-MEL-5 melanoma),growth (UACC-62 melanoma),growth (LOX IMVI melanoma),growth (SK-MEL-28 melanoma) [%]
Cc1ccccc1NC(=O)N/C(N)=N/c1nc(-c2cccc([N+](=O)[O-])c2)cs1,69.3,9.08% (active),33%,50.4,56.7%,64,15.8%,41.1,51.5%,19,24.8,17.1,-9.74% (active),44.1,40.4%,58,49.3%,34.1%,-10.5% (active),54.1
CCN(CC)CCn1nc2c3c(cccc3c1=O)-c1ccccc1-2,20.9,13.8%,-9.04% (active),37.7,24.2%,45.9,7.02% (active),30.7,2.85% (active),28.4,17.1,15.6,50.9%,26,6.95% (active),26.6,-20% (active),5.94% (active),-3.44% (active),37.1
Cc1nn(-c2ccccc2)c2nc3c(c(-c4ccc(Cl)cc4)c12)CNC1(CCSCC1)N3,110,93.1%,96.5%,96.9,88.8%,101,103%,110,107%,94.1,101,101,78.6%,106,95.8%,87,99.1%,102%,97.7%,104
COc1ccc(-c2nc(SC(C)C)nc(NNC(N)=S)c2C#N)cc1,77.7,16.9%,51.7%,43.3,63.7%,62.5,55.2%,50.1,82.7%,53.8,23.6,85,32.3%,38,–,55.6,28.9%,22.2%,40.2%,58.7
CCOC(=O)C/C(C)=N\NC(=O)c1ccncc1,107,93.2%,83.8%,102,72.3%,101,92.9%,97.7,107%,106,108,100,107%,87.7,–,96.5,104%,88.1%,105%,116
Cc1ccc(S(=O)(=O)n2cc(CNc3ccc(N4CCOCC4=O)cc3)c3ccccc32)cc1,67.6,82.4%,62.9%,87.8,-8.02% (active),89.4,88.7%,96.8,86.6%,93.3,74.7,89.1,73.4%,97.7,95.1%,–,93%,78.2%,87.2%,101
COc1cccc(C(=O)NCCCNc2cc(-c3cn(-c4ccccc4)nc3-c3cccc(OC)c3)ccn2)c1,65.8,22.8%,51.7%,44,66.8%,63.9,44%,85.3,30%,34.4,35.5,27.7,63.5%,65,–,27.4,9.17% (active),26.2%,51.8%,65.7
O=C(O)c1ccc2c(c1Cl)C(=O)c1ccccc1C2=O,107,73.7%,132%,112,165%,113,108%,102,109%,103,95.9,87.5,73.1%,98.8,–,116,102%,97.7%,97.2%,107
